Measurements reported in PubChem BioAssay (NCI).
About 83,000 compounds went through this panel and 20% of them were active in at least one assay; those are over-represented in the sample as a whole.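 Plates (96-well) were seeded with cells, treated with compound at one concentration, and incubated for 48 hours before percent growth was determined.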 Calls of active or inactive are those of the source. How the source made its calls: active means growth percent below 10; inactive means the rest.

test system: HCC-2998 colon; assay: NCI-60 one-dose screen, 48 h (100 = growth as untreated, 0 = no growth, -100 = all killed); details: 10 µM unless noted

Row | Compound | growth
1 | COc1ccc(-c2cc(-c3nnc(SCC(=O)Nc4ccc(/C(C)=N\O)cc4)o3)c3ccccc3n2)cc1 | 101% (inactive)
2 | CCC1=C[C@H]2CN(CCc3c([nH]c4ccccc34)[C@@](C(=O)OC)(c3cc4c(cc3OC)N(C)[C@H]3[C@@](O)(C(=O)OC)[C@H](OC(C)=O)[C@]5(CC)[C@@H]6C[C@@H]6CN6CC[C@]43[C@@H]65)C2)C1 | 22.2% (inactive)
3 | COCCOCCOCc1n(Cc2ccc3ccccc3n2)c2ccccc2[n+]1Cc1ccc2ccccc2n1 | 23.2% (inactive)
4 | COc1ccc(-c2cn(-c3ccc(Cl)cc3)c(=S)[nH]2)cc1OC | 79.2% (inactive)
5 | O=C(Nc1nccs1)c1noc2ccccc12 | 105% (inactive)
6 | CCOC(=O)c1c(C)nc2c(c1N)/C(=C/c1ccccn1)C(=O)N2Cc1ccccc1 | 11.2% (inactive)
7 | COc1ccc(Cl)c([N+](=O)[O-])c1 | 104% (inactive)
8 | O=[N+]([O-])c1ccc(Oc2ccc(-c3ccccc3)cc2)cc1 | 92.2% (inactive)
9 | CNC(=O)c1cc(Oc2ccc3c(c2)sc2nc(-c4ccc(NC(C)=O)cc4)cn23)ccn1 | 78.1% (inactive)
10 | Clc1ccc2c(NCCCNC3CCCCC3)ccnc2c1 | 91.3% (inactive)
11 | CCSc1ccc(C2C(Br)C(=O)N2c2cc(OC)c(OC)c(OC)c2)cc1 (stereo not given) | 31.7% (inactive)
12 | C=CCn1c(SCC(=O)Nc2ccc(C(=O)/C=C/c3cc(OC)c(OC)c(OC)c3)cc2)nnc1-c1ccc(Cl)cc1 | -8.4% (active)
13 | COC(=O)c1oc2c(C(=O)/C=C/c3ccc(OC)cc3)c(OCCCN3CCCCC3)ccc2c1C | -45% (active)
14 | C#C[C@@]1(O)[C@@H](CO)O[C@@H](n2cc(Cl)c3c(N)ccnc32)[C@@H]1O | 85.4% (inactive)
15 | CN1CC=C(c2cc(NC(=O)Nc3ccc(Oc4ccnc(NC(=O)C5CC5)c4)c(F)c3)cc(C(F)(F)F)c2)CC1 | 11.8% (inactive)
16 | C=C(C)[C@@H]1CCC=C2CC[C@]3(C)[C@H](CC[C@@H]4[C@@]5(C)CCCNC(C)(C)[C@@H]5CC[C@]43C)[C@H]21 | 5.32% (active)
17 | COc1ccc(C(=O)c2cc(OC)c(C)c(OC)c2)cc1OC(=O)CCl | 24.9% (inactive)
18 | COc1ccc(-c2[nH]c3ccccc3c2C=C(C#N)C#N)cc1 | -39.2% (active)
19 | COc1ccc(-c2[nH]c3ccc(OC)cc3c2C=C(C#N)C#N)cc1 | 50.3% (inactive)
20 | NC(N)=NC(N)=Nc1cc2ccccc2c2ccccc12 | 26.2% (inactive)
21 | CCCCCOC(=O)c1ccccc1O | 109% (inactive)
22 | COc1cc(C(=O)Nc2cc(OC)c3ccn(C)c3c2)cc2c1C[C@]1(C)CC[C@@H](O)C(C)(C)[C@H]1O2 | 37.4% (inactive)
23 | CC(=O)c1ccc(NC(=O)CSc2nnc(-c3cc(-c4ccc(Cl)cc4)nc4ccccc34)o2)cc1 | 101% (inactive)
24 | FC(F)(F)c1ccc2c(Nc3cccc(C4CC(c5ccccc5)=NN4c4ccc(Cl)cc4)c3)ccnc2c1 (stereo not given) | 66.5% (inactive)
25 | O=C1c2ccccc2C(=O)c2c1oc1c2c(=O)[nH]c2ccc(Cl)cc21 | 65.1% (inactive)
26 | CN(C)CCCn1c2c(c3cc(-c4ccco4)ccc3c1=O)C(=O)c1ccccc1-2 | 71.7% (inactive)
27 | Nc1c(C(=O)Nc2ccccc2)sc2nc3c(cc12)CN(C(=O)OCc1ccccc1)CC3 | 77.5% (inactive)

test system: KM12 colon; assay: as above; details: 10 µM unless noted

Row | Compound | growth
28 | CCOC(=O)C1CCN(S(=O)(=O)/N=C2/NC(=O)NC2=C(Cl)Cl)CC1 | 12.8% (inactive)
29 | COc1ccc(-c2cc(-c3nnc(SCC(=O)Nc4ccc(/C(C)=N\O)cc4)o3)c3ccccc3n2)cc1 | 101% (inactive)
30 | COc1ccc(-c2cs/c(=N\N=C\c3ccc(O)cc3O)n2/N=C/c2ccc(O)cc2O)cc1 | -51% (active)
31 | CCC1=C[C@H]2CN(CCc3c([nH]c4ccccc34)[C@@](C(=O)OC)(c3cc4c(cc3OC)N(C)[C@H]3[C@@](O)(C(=O)OC)[C@H](OC(C)=O)[C@]5(CC)[C@@H]6C[C@@H]6CN6CC[C@]43[C@@H]65)C2)C1 | 16.2% (inactive)
32 | COCCOCCOCc1n(Cc2ccc3ccccc3n2)c2ccccc2[n+]1Cc1ccc2ccccc2n1 | 12% (inactive)
33 | CCOC(=O)NCCc1nc2c([nH]1)c(=O)n(C)c(=O)n2C | 101% (inactive)
34 | COc1ccc(-c2cn(-c3ccc(Cl)cc3)c(=S)[nH]2)cc1OC | 70.2% (inactive)
35 | O=C(Nc1nccs1)c1noc2ccccc12 | 94.3% (inactive)
36 | CCOC(=O)c1c(C)nc2c(c1N)/C(=C/c1ccccn1)C(=O)N2Cc1ccccc1 | 12.2% (inactive)
37 | COc1ccc(Cl)c([N+](=O)[O-])c1 | 102% (inactive)
38 | Cn1c2ccccc2c2c(OC(=O)c3ccccc3)c3c(nc21)-c1ccccc1C3 | 96.7% (inactive)
39 | O=[N+]([O-])c1ccc(Oc2ccc(-c3ccccc3)cc2)cc1 | 89.5% (inactive)
40 | CNC(=O)c1cc(Oc2ccc3c(c2)sc2nc(-c4ccc(NC(C)=O)cc4)cn23)ccn1 | 43.3% (inactive)
41 | COc1ccc2nc(-c3ccc(Cl)cc3)cc(-c3nnc(SCC(=O)Nc4ccc(/C(C)=N\O)cc4)o3)c2c1 | 30.9% (inactive)
42 | C#Cc1ccccc1NC(=O)c1sc2nc3c(cc2c1N)CCCCCC3 | 42.7% (inactive)
43 | CN(C)CCCn1c2c(c3cc(-c4cccc(S(N)(=O)=O)c4)ccc3c1=O)C(=O)c1ccccc1-2 | 65.5% (inactive)
44 | Clc1ccc2c(NCCCNC3CCCCC3)ccnc2c1 | 101% (inactive)
45 | O=C(Nc1nc(-c2ccccc2Cl)cs1)c1cc(-c2ccc(Br)cc2)nc2ccccc12 | 59% (inactive)
46 | CC[C@H](Nc1ncnc2nc[nH]c12)c1nc2cccc(CC(=O)c3ccc(C(=O)NO)cc3)c2c(=O)n1-c1ccccc1 | 93.5% (inactive)

Row | Compound | growth
47 | CCSc1ccc(C2C(Br)C(=O)N2c2cc(OC)c(OC)c(OC)c2)cc1 (stereo not given) | 17% (inactive)
48 | C=CCn1c(SCC(=O)Nc2ccc(C(=O)/C=C/c3cc(OC)c(OC)c(OC)c3)cc2)nnc1-c1ccc(Cl)cc1 | 9.43% (active)
49 | COC(=O)c1oc2c(C(=O)/C=C/c3ccc(OC)cc3)c(OCCCN3CCCCC3)ccc2c1C | -11.5% (active)
50 | C#C[C@@]1(O)[C@@H](CO)O[C@@H](n2cc(Cl)c3c(N)ccnc32)[C@@H]1O | 69.9% (inactive)
51 | CN1CC=C(c2cc(NC(=O)Nc3ccc(Oc4ccnc(NC(=O)C5CC5)c4)c(F)c3)cc(C(F)(F)F)c2)CC1 | -11.2% (active)
52 | C=C(C)[C@@H]1CCC=C2CC[C@]3(C)[C@H](CC[C@@H]4[C@@]5(C)CCCNC(C)(C)[C@@H]5CC[C@]43C)[C@H]21 | 19.9% (inactive)
53 | COc1ccc(C(=O)c2cc(OC)c(C)c(OC)c2)cc1OC(=O)CCl | 19.1% (inactive)
54 | COc1ccc(-c2[nH]c3ccccc3c2C=C(C#N)C#N)cc1 | 3.41% (active)
55 | CC(=O)c1cnc(-c2ccccc2)nc1CBr | 95.2% (inactive)
56 | COc1ccc(-c2[nH]c3ccc(OC)cc3c2C=C(C#N)C#N)cc1 | 20.1% (inactive)
57 | NC(N)=NC(N)=Nc1cc2ccccc2c2ccccc12 | 47% (inactive)
58 | CCCCCOC(=O)c1ccccc1O | 105% (inactive)
59 | COc1cc(C(=O)Nc2cc(OC)c3ccn(C)c3c2)cc2c1C[C@]1(C)CC[C@@H](O)C(C)(C)[C@H]1O2 | 27% (inactive)
60 | CC(=O)c1ccc(NC(=O)CSc2nnc(-c3cc(-c4ccc(Cl)cc4)nc4ccccc34)o2)cc1 | 89.3% (inactive)
61 | CC(=O)c1cc2c(N)c(C(=O)Nc3ccccn3)sc2nc1C | 89.3% (inactive)
62 | FC(F)(F)c1ccc2c(Nc3cccc(C4CC(c5ccccc5)=NN4c4ccc(Cl)cc4)c3)ccnc2c1 (stereo not given) | 15.5% (inactive)
63 | O=C1c2ccccc2C(=O)c2c1oc1c2c(=O)[nH]c2ccc(Cl)cc21 | 0.119% (active)
64 | CN(C)CCCn1c2c(c3cc(-c4ccco4)ccc3c1=O)C(=O)c1ccccc1-2 | 44.4% (inactive)
65 | Nc1c(C(=O)Nc2ccccc2)sc2nc3c(cc12)CN(C(=O)OCc1ccccc1)CC3 | 39.1% (inactive)
